In PubChem BioAssay (NCATS):
Several values for one entry are separate records, joined by “and”; a condition that tells them apart may be missing. Identical values can stand only once. Results filed as inconclusive are left out. Entries that show only a call come without a potency. More than one record can exist for a structure, and the calls need not agree. Activity calls are given as the source filed them. Calls come from the whole dose curve; as a rule, active = well fitted inhibition curve with a large enough effect; inconclusive = small, poorly fitted or top-dose-only effect; inactive = flat fitted curve, though single readings scatter.

assay: P-glycoprotein substrates identified in KB-8-5-11 adenocarcinoma cell line, qHTS therapeutic library screen (AID 1346987); settings: KB-8-5-11 (P-gp overexpressing) viability, CellTiter-Glo, 72 h; at 44.5 µM (top of the series); note: nearly all actives have a fitted effect of over 65% in size
Description: The ATP-binding cassette transporters P-glycoprotein (P-gp) is known to limit brain penetration of many chemotherapy drugs. […] As such, we developed a high-throughput screen (HTS) to identify substrates of P-gp from a series of chemical libraries including the National Center for Advancing Translational Sciences Pharmaceutical Collection NPC, 2,816 compounds), testing a total of 10,804 compounds, most of which have known mechanisms of action. We used the CellTiter-Glo viability assay to test library compounds against the parental KB-3-1 human cervical adenocarcinoma cell line and the colchicine-selected sub-line KB-8-5-11 that over-expresses P-gp. KB-8-5-11 cells were also tested in the presence of a P-gp inhibitor (tariquidar) to assess reversability of transporter-mediated resistance. Of the tested compounds, a total of 90 P-gp substrates were identified including 55 newly identified P-gp substrates. Substrates were confirmed using an orthogonal killing assay against HEK-293 cells transfected with P-gp. As exemplars, we confirmed that […] (cyclin-dependent kinase inhibitor); AT9283, (Janus kinase 2/3 inhibitor); ispinesib (kinesin spindle protein inhibitor); gedatolisib (PKI-587, phosphoinositide 3-kinase/mammalian target of rampamycin inhibitor); GSK-690693 (AKT inhibitor); and KW-2478 (heat shock protein 90 inhibitor) were substrates , and direct ATPase stimulation was assessed. ABCG2 was also found to confer high levels of resistance to AT9283, GSK-690693 and gedatolisib, while ispinesib, AT7519 and KW-2478 were weaker substrates.
The HeLa derivative cell line, KB-3-1, and its colchicine-selected, P-gp-overexpressing subline, KB-8-5-11 were maintained in DMEM with 10% FCS and Pen/Strep with glutamine at 37 degree C in 5% CO2. For KB-8-5-11 cells, colchicine was added to the medium at a concentration of 100 ng/mL. HEK-293 cells transfected with empty vector (pcDNA) or vector containing human ABCB1 (MDR-19) or ABCG2 (R-5) have been described previously (Robey, Lin, Qiu, Chan & Bates, 2011) and were maintained in EMEM supplemented with 10% FCS, Pen/Strep and glutamine with 2 mg/ml G418 to select for the expression of the transporter. Cultures were confirmed to be free of mycoplasma infection using the MycoAlert Mycoplasma Detection Kit (Lonza, Walkersville, MD). For the screen, assay medium was identical to culture medium except for KB-8-5-11 where colchicine was excluded from the medium.
All cell lines were plated into 1536-well plates at 500 cells/well in 5 uL media. Compounds were then pinned in dose-response using a 1536-head pin tool (Kalypsis, San Diego, CA) and plates were incubated at 37 degree C in 5% CO2 for an additional 72 h. CellTiter-Glo reagent (Promega) was dispensed into the wells, incubated for 5 min and luminescence was read on a ViewLux instrument (Perkin-Elmer). Cytotoxic compounds were defined as those that yielded a curve class of -1.1, -1.2, -2.1, -2.2, -2.3, or -2.4, a maximum response of >50% and an AC50 of < 10 uM. Cherry-picked hits from screening analysis were tested with both the KB pair of cell lines, and the pcDNA (empty vector control) and MDR-19 (P-gp overexpressing) pair were tested, in the absence and presence of tariquidar.
Potency is the fitted concentration of half-maximal effect.

SMILES	outcome
CN(C)C(=N)N=C(N)N	inactive

same assay, conditions: KB-8-5-11 (P-gp overexpressing) viability, CellTiter-Glo, 72 h; series mostly up to 44.5 µM

SMILES	Potency	outcome
OCCN1CCN(CCCN2c3ccccc3Sc3ccc(C(F)(F)F)cc32)CC1	16.6 µM (active) and 18.4 µM (active)	–
CCOC(=O)C(C)(C)Oc1ccc(Cl)cc1	inactive	–
CN(C)C(=N)N=C(N)N	–	inactive [setting not given]
Cc1ccc(C(=O)Nc2ccc(S(=O)(=O)O)c3cc(S(=O)(=O)O)cc(S(=O)(=O)O)c23)cc1NC(=O)c1cccc(NC(=O)Nc2cccc(C(=O)Nc3cc(C(=O)Nc4ccc(S(=O)(=O)O)c5cc(S(=O)(=O)O)cc(S(=O)(=O)O)c45)ccc3C)c2)c1	inactive	–
CNCCCC12CCC(c3ccccc31)c1ccccc12	20.9 µM (active)	–
COc1ccc2[nH]cc(CCNC(C)=O)c2c1	inactive	–
O=C(CCCN1CCC(O)(c2ccc(Cl)cc2)CC1)c1ccc(F)cc1	18.4 µM (active)	–
COc1cc2c(c(OC)c1OC)-c1ccc(OC)c(=O)cc1[C@@H](NC(C)=O)CC2	23.1 µM (active) and 132 nM (active)	–
COc1ccc2c(c1)c(CC(=O)O)c(C)n2C(=O)c1ccc(Cl)cc1	inactive	–
Cn1c(=O)c2c(ncn2C)n(C)c1=O	inactive	–
CC(C)NCC(O)c1ccc(O)c(O)c1 (stereo not given)	inactive	–
NC(=O)OCC(COC(N)=O)c1ccccc1	inactive	–
CC1(CN2CCC(n3c(=O)[nH]c4ccccc43)CC2)OCc2ccccc2-n2cccc21 (stereo not given)	inactive	–
Nc1ccn([C@H]2CC[C@@H](CO)O2)c(=O)n1	inactive	–
Nc1nnc(-c2cccc(Cl)c2Cl)c(N)n1	inactive	–
O=c1c(O)c(-c2ccc(O)c(O)c2)oc2cc(O)cc(O)c12	inactive	–
CC(C(=O)O)c1cccc(C(=O)c2ccccc2)c1 (stereo not given)	inactive	–
CS(=O)(=O)Nc1ccc([N+](=O)[O-])cc1Oc1ccccc1	inactive	–
CN(C)C(=O)C(CCN1CCC(O)(c2ccc(Cl)cc2)CC1)(c1ccccc1)c1ccccc1	18.7 µM (active)	–
O=C1N(c2ccccc2)c2ccccc2C1(Cc1ccncc1)Cc1ccncc1	inactive	–

SMILES	Potency	outcome
CC(C)(C)C(=O)Oc1ccc(S(=O)(=O)Nc2ccccc2C(=O)NCC(=O)O)cc1	inactive	–
COc1cc2nc(N(C)CCCNC(=O)C3CCCO3)nc(N)c2cc1OC (stereo not given)	inactive	–
CC(C)(Oc1ccc(C2CC2(Cl)Cl)cc1)C(=O)O (stereo not given)	inactive	–
NCCCCCC(=O)O	inactive	–
Cc1cn([C@H]2C[C@H](N=[N+]=[N-])[C@@H](CO)O2)c(=O)[nH]c1=O	inactive	–
CN(C)CCOC(c1ccccc1)c1ccccc1	inactive	–
COc1cc2nc(N3CCN(C(=O)c4ccco4)CC3)nc(N)c2cc1OC	inactive	–
Cn1ccc2cc3c(cc21)CCN3C(=O)Nc1cccnc1	inactive	–
Cn1cnc2c1c(=O)[nH]c(=O)n2C	inactive and 16.6 µM (active)	–
O=c1c(-c2ccc(O)cc2)coc2cc(O)cc(O)c12	inactive	–
CN1CCN(CCCN2c3ccccc3Sc3ccc(Cl)cc32)CC1	23.5 µM (active)	–
COc1nc(C)nc(Cl)c1NC1=NCCN1	inactive	–
CCc1cccc2c3c([nH]c12)C(CC)(CC(=O)O)OCC3 (stereo not given)	inactive	–
Cc1cnc(C(=O)NCCc2ccc(S(=O)(=O)NC(=O)NC3CCCCC3)cc2)cn1	inactive	–
COc1ccc(CCN(C)CCCC(C#N)(c2ccc(OC)c(OC)c2)C(C)C)cc1OC (stereo not given)	20.6 µM (active)	–
CN(CCOc1ccc(NS(C)(=O)=O)cc1)CCc1ccc(NS(C)(=O)=O)cc1	inactive	–
CC1COc2c(N3CCN(C)CC3)c(F)cc3c(=O)c(C(=O)O)cn1c23 (stereo not given)	inactive	–
NC12CC3CC(CC(C3)C1)C2	inactive	–
CN1C2CCC1CC(OC(=O)C(CO)c1ccccc1)C2 (stereo not given)	inactive	–
